Out of some 350,000 compounds screened, about 1,600 (0.46%) were called active.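 The calls were made as follows: active = activation of at least 50%, plus an integration ratio under a set limit after plate pattern correction; inactive = the rest.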 Many of the other results were omitted from the sample, so actives are more common in it than they were.
Each compound was assayed on CRF-binding protein / CRF receptor 2 complex (human) (assay: agonists of CRF-BP/CRF-R2 complex, primary screen, cell-based, HEK293, calcium dye fluorescence, uHTS (AID 588473;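 also: plate controls were neutral control wells without compound for no effect and CRF at EC100 for full effect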)). Settings: calcium dye fluorescence (FLIPR), at 13.2 µM, hits give high values, percent of saturating CRF peptide response.
For `CC(C)CC(=O)NC(=S)NNC(=O)c1cccc([N+](=O)[O-])c1`, the activation was 55% (active). In the case of `COc1ccc(C)cc1NC(=O)CSc1nnc(CC(=O)Nc2ccccc2F)n1C`, the activation is reported as 3.27% (inactive). For `COc1ccc([C@H]2CC(=O)C=C(/C=C/c3ccc(Cl)cc3)C2)cc1`, the activation was 2.34% (inactive). For `Cc1ccc2oc(=O)ccc2c1`, the activation was -1.36% (inactive). `CCOc1ccccc1C1CC(c2ccccc2)Nc2nc(N)nn21` (stereo not drawn) was tested, and the activation was 8.41% (inactive). With `O=C(N/N=C/c1sc(N2CCCCC2)nc1-c1cccs1)c1cccnc1` the activation was 62.8% (active). In the case of `C[n+]1ccc(/C=C/c2c[nH]c3ccccc23)cc1`, the activation is reported as 61.1% (active). `CC(N=Cc1nc(-c2ccccc2)oc1O)c1ccccc1` (stereo not drawn) was tested, and the activation was -5.27% (inactive). With `Cc1cc(C)c(S(=O)(=O)Nc2c(C)n(C)n(-c3ccccc3)c2=O)cc1[N+](=O)[O-]` the activation was -0.78% (inactive). With `COc1cc(CCC(=O)OCC(=O)Nc2cccc(S(N)(=O)=O)c2)cc(OC)c1OC` the activation was 1.86% (inactive). With `COCCCNC(=O)C1CC(=O)N(CCc2ccccc2)C1` (stereo not drawn) the activation was -1.35% (inactive). `N#CC1(NC(=O)COC(=O)CCN=C2NS(=O)(=O)c3ccccc32)CCCCC1` was tested, and the activation was 8.71% (inactive). For `Cc1nn(CC#N)c(=O)n1N(C)c1ncc(C(F)(F)F)cc1Cl`, the activation was 1.06% (inactive). With `COC(=O)C1(O)CC(C(C)C)=NN1C(=O)c1ccc(Cl)cc1` (stereo not drawn) the activation was 0.23% (inactive). In the case of `CCSc1nc2c(c(=O)[nH]1)C(c1cccnc1)C(C(=O)OC(C)C)=C(C)N2` (stereo not drawn), the activation is reported as -11.6% (inactive). For `CC1CN(Cc2ccccc2)C(=S)NC1=O` (stereo not drawn), the activation was -2.85% (inactive). For `O=C(NNC(=S)Nc1ccc(Br)cc1Cl)c1ccco1`, the activation was -1.64% (inactive). `CN(Cc1ccccc1Cl)C(=O)C1CCC(=O)N(CCc2cccc(F)c2)C1` (stereo not drawn) was tested, and the activation was 0.61% (inactive). For `CC1(C)O[C@H]2CC(=O)OCC23[C@H]2CC[C@@]4(C)[C@H](c5ccoc5)OC(=O)[C@H]5O[C@]54[C@]2(C)C(=O)C[C@@H]13` (stereo partly drawn), the activation was 1.6% (inactive). `Cc1cc(S(=O)(=O)c2cc3ccc(O)c(C)c3oc2=O)ccc1F` was tested, and the activation was 91.1% (active). With `CC(OC(=O)CCCOc1ccccc1)C(=O)Nc1ccc(Cl)cn1` (stereo not drawn) the activation was -1.67% (inactive). With `CN(C)S(=O)(=O)c1ccc(C(=O)NCC2(N3CCOCC3)CCCCC2)cc1` the activation was 0.88% (inactive). In the case of `CC1CCN(c2ccc3c(c2)S(=O)(=O)c2cc(C(=O)O)ccc2C3=O)CC1`, the activation is reported as 3.35% (inactive). For `COc1ccc(CCNC(=O)CN(c2ccccc2)S(=O)(=O)c2ccccc2)cc1`, the activation was -0.58% (inactive). `O=C(Cc1ccc(Cl)cc1)NC(=S)Nc1ccccc1O` was tested, and the activation was 128% (active). With `CC(Oc1ccc2ccccc2c1)C(=O)NNC(=S)NC(=O)c1ccco1` (stereo not drawn) the activation was 58.2% (active). With `Cn1cccc1C(=O)NNC(=O)COc1ccc(Br)cc1` the activation was 0.35% (inactive). With `Cc1cccc(N(C)C(=O)CN2C(=O)COc3ccc(S(=O)(=O)N4CCCCCC4)cc32)c1` the activation was 21.6% (inactive). With `COc1cccc(/C=C2\SC(=S)N(CCCC(=O)N3CCOCC3)C2=O)c1` the activation was 2.11% (inactive). `CCN=c1sc(C(=O)Nc2ccccc2)c(C)n1CC` was tested, and the activation was -2.99% (inactive). With `Cc1cnc(C(=O)Oc2cccc(Cl)c2Cl)cn1` the activation was -0.24% (inactive). `Cc1ccc(C(CC(=O)O)NC(=O)c2ccc(S(=O)(=O)N3CCCC3)cc2)cc1` (stereo not drawn) was tested, and the activation was 0.98% (inactive). With `COc1cc(-c2nnc(NC(=O)CS(=O)(=O)c3ccc(Cl)cc3)o2)cc(OC)c1OC` the activation was 3.74% (inactive). With `CC(NC(=O)c1ccc(Cl)cc1)C(=O)N1CCCCC1` (stereo not drawn) the activation was 0.19% (inactive). For `NS(=O)(=O)c1ccc(NC(=O)COC(=O)C2(c3ccc(F)cc3)CCCC2)cc1`, the activation was -2.26% (inactive). With `CC(C)c1nc(CNC(=O)CC2C(=O)NCCN2Cc2ccoc2)cs1` (stereo not drawn) the activation was 3.31% (inactive). In the case of `Cn1c(=O)c2c(nc(N3CCOCC3)n2CCNC2=NCCC2)n(C)c1=O`, the activation is reported as -1.41% (inactive). `O=C(O)C1OC(C(=O)O)C2C1C(F)(F)C2(F)F` (stereo not drawn) was tested, and the activation was 0.58% (inactive). For `CC1=CC2=NC(=O)/C(=C/c3coc4ccccc4c3=O)C(=N)N2O1`, the activation was 147% (active). For `O=C(O)CSc1nccc2ccccc12`, the activation was -1.24% (inactive). `COc1ccc(-c2onc3ccc(C(C)=O)cc23)cc1` was tested, and the activation was 100% (active). In the case of `CCOc1cc(/C=C(\C#N)c2nc(-c3cccs3)c(NC(C)=O)s2)ccc1O`, the activation is reported as 222% (active). In the case of `CC(C)(C)C1CCc2c(sc3nc(SCC(N)=O)nc(N)c23)C1` (stereo not drawn), the activation is reported as 0.65% (inactive). In the case of `CCCc1cc(=O)n2[nH]c(SCc3ccccc3)nc2n1`, the activation is reported as 1.41% (inactive). `CCc1nnc(NC(=O)CSc2nc(SC)ns2)s1` was tested, and the activation was 113% (active). With `Brc1ccc(C2=CC(c3ccco3)n3ncnc3N2)cc1` (stereo not drawn) the activation was 274% (active). With `CCN(CC)C(=O)C1=C(C)N(Cc2ccc(F)cc2)C(=O)C(CC(=O)NCc2cccc3ccccc23)C1` (stereo not drawn) the activation was -1.12% (inactive). With `COc1cccc(N2CC(NC(=O)c3ccc4ccccc4c3)CC2=O)c1` (stereo not drawn) the activation was -0.96% (inactive). For `COc1cc([N+](=O)[O-])cc([N+](=O)[O-])c1NC(=O)N1CCOCC1`, the activation was -0.3% (inactive). With `CCOc1ccc(NCCC(=O)c2ccc3c(c2)OCO3)cc1` the activation was -0.43% (inactive). For `CC(C)CC(O)C1CCN(C(=O)CCc2nnc(-c3ccc4c(c3)OCO4)o2)CC1` (stereo not drawn), the activation was -0.38% (inactive). `CC(C)CNC(=O)/C=C/C(=O)O` was tested, and the activation was -1.76% (inactive). In the case of `CCOc1ccc(C2=CC(c3ccccc3)n3ncnc3N2)cc1` (stereo not drawn), the activation is reported as 53.1% (active). With `N#Cc1c(C(F)(F)F)cc(-c2ccc(Cl)cc2)nc1SCC(=O)O` the activation was 0.45% (inactive). `Cc1ccc(-c2ccnc3[nH]n(-c4ccccc4)c(=O)c23)cc1` was tested, and the activation was 0.1% (inactive). `CC(C)(C)SCCNC(=O)c1cccc([N+](=O)[O-])c1` was tested, and the activation was -0.01% (inactive). For `CC(=O)OCC1(O)CC23CCC4c5ccoc5CCC4(C)C2CCC1C3` (stereo not drawn), the activation was 4.09% (inactive). `CCCN(CCC)c1nc2c(C)cccn2c(=O)c1/C=C1/SC(=S)N(Cc2ccco2)C1=O` was tested, and the activation was 36.9% (inactive).

From PubChem BioAssay AID588473 (Sanford-Burnham Center for Chemical Genomics, 2011)
